Measured values taken from PubChem BioAssay (Tox21).
Records with an inconclusive call do not appear. Activity calls are given as the source filed them. The call rests on the fitted dose curve; in most records, active means well fitted activation curve with a large enough effect in the repeat runs; inconclusive means weak or mixed curves; inactive means no such curve, though single readings can be large or run the other way.

assay: qHTS assay for small molecules that induce genotoxicity in human embryonic kidney cells expressing luciferase-tagged ATAD5 (AID 651632); settings: HEK293T ATAD5-luciferase induction, 16 h; series mostly up to 83.3 µM; activation: at the top concentration; further: nearly all actives have a fitted effect of over 15% in size
Text: U.S. Tox21 Program National Center for Advancing Translational Sciences [NCATS] NIH Chemical Genomics Center [NCGC] U.S. Environmental Protection Agency [EPA] National Institutes of Environmental Health Sciences [NIEHS] National Toxicology Program [NTP] U.S. Food and Drug Administration [FDA] Tox21 Assay Overview: As cancer cells divide rapidly and during every cell division they need to duplicate their genome by DNA replication. The failure to do so results in the cancer cell death. Based on this concept, many chemotherapeutic agents were developed but have limitations such as low efficacy and severe side effects etc. A new cell based assay was developed to find the compounds that effectively block DNA replication either by directly damaging DNA or by inhibiting other cellular mechanisms. Enhanced Level of Genome Instability Gene 1 (ELG1; human ATAD5) protein levels increase in response to various types of DNA damage. Using a luciferase reporter-gene tagged with ATAD5, a cell-based assay [developed by Kyungjae Myung, NHGRI, NIH] was used to measure the induction of ATAD5 in human embryonic kidney cells (HEK293T). So, increase in luciferase activity can be used to identify the compounds that cause genetic stress.
Tox21 Assay Protocol Summary: For genotoxicity screening, 2,000 cells in 5 uL/well were dispensed into white, solid-bottom 1536-well plates using a Multidrop Combi (Thermo Scientific) dispenser. Following transfer of 23 nL compound or DMSO vehicle by a pin tool, the plates were incubated 16 hr at 37C and 5% CO2. 5 ul Amplite (AAT Bioquest, Inc.) was then added to each plate and following 30 min incubation at room temperature, luciferase activity was quantified on a ViewLux CCD-based plate reader.
On the % scale 0 is the no-effect control and ±100 the full control effect; potency means the concentration at half of the fitted maximal effect.

Compound | Potency | activation
COc1cc(CNC(=O)CCCC/C=C/C(C)C)ccc1O | inactive | –
Cc1cc(SC2=C(O)C[C@@](CCc3ccc(N)cc3)(C(C)C)OC2=O)c(C(C)(C)C)cc1CO | – | 1.72% (inactive)
CC/C=C/CCO | – | 1.37% [at 95.3 µM] (inactive)
CCCCCCCCCCCCSC#N | – | -3.5% (inactive)
O=C1C=CCCC1 | – | -3.08% [at 95.3 µM] (inactive)
CCCCCCCCNC | – | 0.811% (inactive)
CCCC(=O)OCCC(C)C | – | 1.71% (inactive)
O=c1c2ccccc2oc2ccccc12 | – | 4.78% (inactive)
CC(O)C(C)O (stereo not given) | – | 1.8% [at 95.3 µM] (inactive)
Nc1cccc2c(=O)[nH][nH]c(=O)c12 | – | 0.731% [at 95.3 µM] (inactive)
O=C(O)c1cccc(C(=O)O)c1C(=O)O | – | 0.527% [at 95.3 µM] (inactive)
CC/C=C\CCO | – | 0.634% (inactive)
OCCOc1cccc(OCCO)c1 | – | 2.8% (inactive)
CC1=C(C)C(=O)C(C(CCCCCC(=O)O)c2ccccc2)=C(C)C1=O (stereo not given) | – | -2.48% (inactive)
CC(=O)CC/C=C(\C)CC/C=C(\C)CC/C=C(\C)CCC=C(C)C | – | 3.24% (inactive)
C=CCCC | – | 0.924% [at 95.3 µM] (inactive)
Clc1cccc(C(c2ccc3nc[nH]c3c2)n2ccnc2)c1 (stereo not given) | – | -8.62% (inactive)
FC(F)(Cl)C(F)(Cl)Cl | – | 1.59% (inactive)
CC1(C)[C@@H]2CC[C@]3(C2)[C@@H]1C(=O)CCC3(C)C | – | -0.888% (inactive)
C=CC(O)CCCCC (stereo not given) | – | 0.594% (inactive)

Compound | Potency | activation
CCOc1ccc(NC(C)=O)cc1N | – | -2.57% [at 95.3 µM] (inactive)
CCC[Si](OC)(OC)OC | – | 2.8% (inactive)
O=C(O)c1ccc2c(c1)nc(C(=O)NC1CCN(C3CC3)CC1)n2Cc1cc(-c2ccc(Cl)s2)on1 | – | 2.75% [at 39.1 µM] (inactive)
C1CCN(CN2CCCCC2)CC1 | – | -0.282% (inactive)
O=C1c2ccccc2C(=O)C1c1ccc2ccccc2n1 | 0.0762 µM (active) | –
CCCC1CCCC(=O)O1 (stereo not given) | – | 2.74% (inactive)
CCC(C)CCCC(C)(C)O (stereo not given) | – | 1.09% (inactive)
C[C@H](CN1CCCC1)C(=O)c1ccc(C(F)(F)F)cc1 | – | 3.92% (inactive)
CC(=O)S[C@H](C(=O)N[C@H]1Cc2ccccc2[C@H]2CCC[C@@H](C(=O)O)N2C1=O)C(C)C | – | 0.453% (inactive)
CCCCCCCCCCCCCCCCC(=O)O | – | 3.03% (inactive)
CCOC(=O)CC(O)(CC(=O)OCC)C(=O)OCC | – | 3.36% (inactive)
CCc1ccc(C(=O)C(C)CN2CCCCC2)cc1 (stereo not given) | – | -3.01% (inactive)
Nc1ccc(C(=O)Oc2ccccc2)c(O)c1 | 9.44 µM (active) | –
Cc1ccccc1CCO | – | -1% (inactive)
COC(=O)Cc1cccc2ccccc12 | – | 1.51% (inactive)
CC(C)(C)c1ccc(CCC=O)cc1 | – | -6.67% (inactive)
COC(=O)/C=C/C(C)=C\C=C\C(C)=C\C=C\C=C(C)\C=C\C=C(C)\C=C\C(=O)O | – | 5.79% (inactive)
S=c1[nH][nH]c(=S)s1 | – | -3.34% (inactive)
CC(C)CCCCCCCOC(=O)c1ccc(C(=O)OCCCCCCCC(C)C)c(C(=O)OCCCCCCCC(C)C)c1 | – | 1.34% (inactive)
O=c1[nH][nH]c2ccccc12 | – | 3.29% [at 95.3 µM] (inactive)
